Assay results: PubChem BioAssay (NCATS)
“And” between values parts separate entries of the source, which are not always exact repeats. Identical values can stand only once. Records with an inconclusive call do not appear. The source made the active and inactive calls. Unless noted, calls come from the whole dose curve; as a rule, active = well fitted curve in the direction sought with a large enough effect; inconclusive = small, poorly fitted or top-dose-only effect, or another doubt; inactive = no such curve, though single readings can be large; an effect the other way counts as inactive or inconclusive.

Experiments:
[1] = system: Zika virus NS2B-NS3 protease (linked construct); assay: Primary screen NINDS Rhodamine qHTS for Zika virus inhibitors (AID 1347160); note: nearly all actives have a fitted effect of over 55% in size; note: potency is the fitted concentration of half-maximal effect
Procedure, shortened: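 Purified linked NS2B-NS3 protease (NS2B hydrophilic domain joined to NS3 protease by flexible linker), 25 nM in 10 mM Tris-HCl pH 8.0, 0.01% Tween 20. Compounds titrated, 15 min preincubation at room temperature; 1.5 microM Rhodamine110 substrate, FITC fluorescence change over 15 min.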

[2] = biological target: Calcium and integrin-binding protein 1 (Homo sapiens) (UniProt Q99828); assay: Primary qHTS for Identification of Calcium Integrin Binding Protein 1 (CIB1) Competitor (AID 1508620);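 note: GST tagged CIB1 binding a fluorescein labelled alphaIIb integrin peptide tracer; top concentration of the series differs between compounds; % is set by controls: 0 for no effect and ±100 for the full control effect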
Chain of Calcium and integrin-binding protein 1 (Homo sapiens) (Q99828 whole entry, looked up): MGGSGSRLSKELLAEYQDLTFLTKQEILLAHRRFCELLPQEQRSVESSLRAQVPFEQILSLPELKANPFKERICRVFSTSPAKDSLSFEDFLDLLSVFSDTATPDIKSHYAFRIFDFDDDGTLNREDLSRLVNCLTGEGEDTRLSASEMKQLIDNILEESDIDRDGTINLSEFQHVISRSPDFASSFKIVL
Procedure, shortened: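 Fluorescence polarization competition: CIB1-GST (1 uM final) preincubated with compound 15 min at room temperature, then FITC-labeled alphaIIb peptide (100 nM final) added for another 15 min. Polarization read at Ex 480/Em 540.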

[3] = Primary qHTS for inhibitors of nuclear receptor binding SET domain protein 2 (NSD2) in an isogenic RCH-ACV NSD2 p.E1099K mutant (9B) (AID 1645876); note: potency is the fitted concentration of half-maximal effect; nearly all actives have a fitted effect of over 70% in size
[4] = Primary qHTS for inhibitors of nuclear receptor binding SET domain protein 2 (NSD2) in an RCH-ACV wild type WT cells (2C) (AID 1645877); note: potency is the fitted concentration of half-maximal effect; nearly all actives have a fitted effect of over 70% in size
[5] = biological target: Glutathione peroxidase 1 (Homo sapiens) (UniProt P07203); assay: Primary qHTS Assay for Inhibitors of Recombinant Selenoprotein Glutathione Peroxidase 1 (GPX1) (AID 1845191); note: nearly all actives have a fitted effect of over 65% in size; note: potency is the fitted concentration of half-maximal effect
Chain of Glutathione peroxidase 1 (Homo sapiens) (P07203 whole entry, looked up): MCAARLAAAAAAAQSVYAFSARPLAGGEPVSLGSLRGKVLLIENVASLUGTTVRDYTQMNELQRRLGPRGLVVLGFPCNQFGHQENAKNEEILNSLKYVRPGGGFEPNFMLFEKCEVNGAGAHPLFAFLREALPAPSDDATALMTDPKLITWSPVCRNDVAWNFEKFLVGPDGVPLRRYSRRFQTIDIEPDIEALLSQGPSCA
Procedure, shortened: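 Recombinant GPX1 (10 nM final) was preincubated with compound for 30 min at room temperature, then reacted with 1 mM GSH, 0.5 mM CHP, 0.5 mM NADPH and 100 nM glutathione reductase; NADPH fluorescence (340/450 nm) was read at 0 and 15 min.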

[6] = biological target: Phospholipid hydroperoxide glutathione peroxidase GPX4 (Homo sapiens) (UniProt P36969); assay: Primary qHTS Assay for Inhibitors of Recombinant Selenoprotein Glutathione Peroxidase 4 (GPX4) (AID 1845192); conditions: outcome: dose series up to 50 µM unless noted; note: nearly all actives have a fitted effect of over 65% in size; note: potency is the fitted concentration of half-maximal effect
Chain of Phospholipid hydroperoxide glutathione peroxidase GPX4 (Homo sapiens) (P36969 whole entry, looked up): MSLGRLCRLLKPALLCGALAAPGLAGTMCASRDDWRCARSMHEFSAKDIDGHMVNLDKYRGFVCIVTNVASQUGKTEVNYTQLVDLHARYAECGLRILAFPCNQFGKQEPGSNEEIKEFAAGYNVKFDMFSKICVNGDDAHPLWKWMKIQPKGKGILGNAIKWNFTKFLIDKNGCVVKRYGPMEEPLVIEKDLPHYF
Procedure, shortened: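 GR-coupled readout: 100 nM GR, 1 mM GSH, 0.5 mM NADPH; NADPH fluorescence (ex 340/em 450 nm) read at t=0 and after 15 min RT. GPX4 200 nM, preincubated 30 min with compound; substrate 0.5 mM CHP.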

[7] = biological target: Luciferin 4-monooxygenase (Photinus pyralis) (UniProt P08659); assay: Primary firefly luciferase (FLuc) qHTS assay for identification of artifact compounds. (AID 1845220); note: nearly all actives have a fitted effect of over 60% in size
Procedure, shortened: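 qHTS, 15 min compound preincubation with substrate (10 uM luciferin, 10 uM ATP) at RT, then 10 nM FLuc; 5 min; luminescence; % inhibition vs no-enzyme/DMSO controls, 4-parameter Hill fit.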

[8] = Primary fluorescence-based thiol-reactive (MSTI) qHTS assay for identification of artifact compounds. (AID 1845221);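 note: thiol-reactive compounds lower the probe fluorescence signal; nearly all actives have a fitted effect of over 65% in size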
Procedure, shortened: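 Thiol-reactive compounds detected by quenching of 4 uM MSTI fluorescence (525/598 nm) after 1 h room-temperature dark incubation in PBS pH 7.4, 2% DMSO. qHTS titration; percent inhibition Hill-fitted against Acetyl-MSTI/MSTI controls.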

[9] = system: Nanoluciferase (engineered Oplophorus gracilirostris luciferase); assay: Primary Nanoluciferase (NLuc) qHTS assay for identification of artifact compounds. (AID 1845222);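 note: 0% = DMSO and -100% = no enzyme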
Procedure, shortened: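 Luminescence read-out of secreted NLuc in S16 cell conditioned medium (1:55); compounds tested with 15 min RT preincubation, then Nano-Glo substrate 1:100, 5 min. % inhibition vs no-enzyme and DMSO controls, 4-parameter Hill fit.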

[10] = system: Es-2; assay: Primary qHTS to identify gynecologic anti-cancer compounds using libraries of approved drugs and bioactive compounds (AID 1345084); conditions: Gynecologic cancer cell panel viability, ATPlite luminescence, 48 h; series mostly up to 57.5 µM; note: nearly all actives have a fitted effect of over 55% in size; note: potency is the fitted concentration of half-maximal effect
Procedure, shortened: (§1)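 Five-point cytotoxicity, 48 h drug exposure at 37 C, 5% CO2, on cells seeded 16 h beforehand. ATP content read by ATPlite luminescence.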

[11] = system: HeLa; assay: as above; conditions: Gynecologic cancer cell panel viability, ATPlite luminescence, 48 h; series mostly up to 57.5 µM
Procedure, shortened: as §1

[12] = system: OV90; assay: as above; conditions: Gynecologic cancer cell panel viability, ATPlite luminescence, 48 h; series mostly up to 57.5 µM
Procedure, shortened: as §1

[13] = system: CASKI; assay: as above; conditions: Gynecologic cancer cell panel viability, ATPlite luminescence, 48 h; series mostly up to 57.5 µM
Procedure, shortened: as §1

[14] = system: Hek293T; assay: as above; conditions: Gynecologic cancer cell panel viability, ATPlite luminescence, 48 h, control line for the selectivity index; series mostly up to 57.5 µM
Procedure, shortened: as §1

[15] = system: JEG-3; assay: as above; conditions: Gynecologic cancer cell panel viability, ATPlite luminescence, 48 h; series mostly up to 57.5 µM
Procedure, shortened: as §1

[16] = system: Tov-21-G; assay: as above; conditions: Gynecologic cancer cell panel viability, ATPlite luminescence, 48 h; series mostly up to 57.5 µM
Procedure, shortened: as §1

[17] = system: Tov112D; assay: as above; conditions: Gynecologic cancer cell panel viability, ATPlite luminescence, 48 h; series mostly up to 57.5 µM
Procedure, shortened: as §1

[18] = qHTS drug screen for cell cycle checkpoint inhibitors in PARPi-resistant BRCA-mutant ovarian cancer cell lines. (AID 1963452; calls by dose curve); conditions: PEO1/OlaR viability, CellTiter-Glo luminescence, 96 h, stronger effect = lower value
Procedure, shortened: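 PEO1, PEO4 and PEO1/OlaR ovarian cancer cells, 600 per well, exposed 96 h at 37C to a dilution series. Viability read by CellTiter-Glo luminescence, normalized to DMSO and empty wells; activity summarized as Z-AUC.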

[19] = P-glycoprotein substrates identified in KB-8-5-11 adenocarcinoma cell line, qHTS therapeutic library screen (AID 1346987); note: potency is the fitted concentration of half-maximal effect; nearly all actives have a fitted effect of over 65% in size
Procedure, shortened: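 P-gp-mediated resistance screen: KB-8-5-11 cells treated 72 h with compounds in dose-response. CellTiter-Glo viability.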

[20] = system: C33A; assay: Primary qHTS to identify gynecologic anti-cancer compounds using libraries of approved drugs and bioactive compounds (AID 1345084); conditions: Gynecologic cancer cell panel viability, ATPlite luminescence, 48 h; series mostly up to 57.5 µM; note: nearly all actives have a fitted effect of over 55% in size; note: potency is the fitted concentration of half-maximal effect
Procedure, shortened: as §1

[21] = measured here: PEO1 parental Z-AUC

C=C1C(=O)O[C@H]2[C@H]1[C@@H](OC(=O)/C(C)=C\C)C[C@]1(C)O[C@@H]1[C@H]1O[C@H]1C(=C)[C@H]2O
active: Potency [3] 7.13 µM | Potency [4] 4.5 µM | Potency [10] 11.2 µM
inactive: Potency [1] | outcome [2] | Potency [5] | Potency [6] | Potency [7] | Potency [8] | Potency [9] | Potency [11] | Potency [12]

N#Cc1ccc2c(c1)CCN(CCC1CCC(NC(=O)c3ccnc4ccccc34)CC1)C2 (stereo not drawn)
inactive: Potency [1] | Potency [7] | Potency [8] | Potency [9] | Potency [13] | Potency [10] | Potency [11] | Potency [14] | Potency [15] | Potency [16] | Potency [17]

c1ccc(Cn2c(-c3ccc(OCC(C4CCNCC4)n4c(-c5ccccc5)nc5ccccc54)cc3)nc3ccccc32)cc1 (stereo not drawn)
-0.228: Z-AUC [18, 21]
inactive: Potency [1] | outcome [2] | Potency [5] | Potency [6] | Potency [7] | Potency [9] | Z-AUC [18] 0.308 | Potency [13] | Potency [10] | Potency [11] | Potency [14] | Potency [15] | Potency [12] | Potency [16] | Potency [17]
-0.72: Z-AUC ([18]; measured here: PEO4 Z-AUC)
active: Potency [3] 6.61 µM | Potency [4] 5.9 µM

OC(CNCCc1c[nH]c2ccccc12)Cn1c2ccccc2c2ccccc21 (stereo not drawn)
inactive: Potency [1] | outcome [2] | Potency [5] | Potency [6] | Potency [7] | Potency [8] | Potency [9] | Potency [10] | Potency [11] | Potency [14] | Potency [15] | Potency [12] | Potency [16] | Potency [17]
active: Potency [19] 16.4 µM | Potency [3] 5.15 µM | Potency [4] 4.59 µM

CC(C)COc1ccc(CNC(=O)N(Cc2ccc(F)cc2)C2CCN(C)CC2)cc1
inactive: Potency [1] | outcome [2] | Potency [5] | Potency [6] | Potency [7] | Potency [8] | Potency [9] | Potency [20] | Potency [11] | Potency [14] | Potency [16] | Potency [17]
active: Potency [19] 16.4 µM | Potency [3] 20.5 µM | Potency [4] 18.3 µM

O=C(O)c1ccc(O)c2ncc(N3CCCN(CCc4cccc5ccccc45)CC3)cc12
active: Potency [1] 6.31 µM | Potency [3] 4.09 µM | Potency [4] 4.09 µM
inactive: outcome [2] | Potency [5] | Potency [9] | Potency [13] | Potency [11]

COc1ccc(-c2cc(C(O)C3CCCCN3)c3ccccc3n2)cc1 (stereo not drawn)
-0.864: Z-AUC [18, 21]
-0.334: Z-AUC ([18]; measured here: PEO4 Z-AUC)
active: Potency [19] 20.6 µM | Potency [3] 7.42 µM | Potency [4] 4.68 µM | Potency [5] 20.2 µM | Potency [6] 22.7 µM | Potency [12] 31.6 µM
inactive: Potency [1] | outcome [2] | Potency [7] | Potency [8] | Potency [9] | Z-AUC [18] -0.506

Cc1ccc2c(Nc3ccc(Cl)cc3)nccc2c1Nc1ncccc1-c1ncnc2nc[nH]c12
active: Potency [3] 18.4 µM | Potency [4] 20.6 µM | Potency [12] 5.01 µM
inactive: Potency [1] | outcome [2] | Potency [5] | Potency [6] | Potency [7] | Potency [9] | Potency [20] | Potency [11] | Potency [14] | Potency [15]

COc1cc(N2CCN(C)CC2)ccc1Nc1nccc(-c2cn(C)c3cnccc23)n1
active: Potency [19] 16.4 µM | Potency [3] 7.28 µM and 8.33 µM | Potency [4] 5.15 µM and 4.17 µM
inactive: outcome [2] | Potency [5] | Potency [6] | Potency [7] | Potency [11] | Potency [14] | Potency [15] | Potency [16] | Potency [17]

FC(F)(F)c1ccc(CNc2ccc(Cc3c[nH]c4ncccc34)cn2)cc1
active: Potency [3] 16.3 µM and 10.5 µM | Potency [4] 14.5 µM and 8.33 µM
inactive: Potency [1] | outcome [2] | Potency [5] | Potency [6] | Potency [8] | Potency [9] | Z-AUC [18] -0.674 | Potency [10] | Potency [15] | Potency [12] | Potency [16]
-0.926: Z-AUC ([18]; measured here: PEO4 Z-AUC)
-1.25: Z-AUC [18, 21]

CN(CC(=O)N1CCOCC1)Cc1c(Cl)cccc1NC(=O)c1ccccc1
inactive: Potency [5] | Potency [6]

N#Cc1cccc(C#N)c1-c1nc2c3ccccc3c3cc(Cl)ccc3c2[nH]1
inactive: Potency [1] | outcome [2] | Potency [6] | Potency [7] | Potency [8] | Potency [13] | Potency [10] | Potency [14] | Potency [15] | Potency [12] | Potency [16] | Potency [17]
active: Potency [19] 23.1 µM | Potency [3] 10.3 µM | Potency [4] 10.3 µM
